Measured values published in PubChem BioAssay AID652104 (National Center for Advancing Translational Sciences (NCATS), 2013).
“And” between values parts separate entries of the source, which are not always exact repeats. Equal entries are not always repeated. The whole screen tested about 410,000 compounds, of which about 7,200 (1.8%) were called active. A call without a number means that no potency is given here. Another 7% or so got no clear call; they are omitted. The call rests on the fitted dose curve; in most records, active means well fitted activation curve with a large enough effect; inconclusive means small, poorly fitted or top-dose-only effect, or another doubt; inactive means no such curve, though single readings can be large or run the other way. The sample as a whole holds a higher share of actives than the screen did.

Assay: qHTS of TDP-43 Inhibitors; further: nearly all actives have a fitted effect of over 50% in size
Conditions: TDP-43 expressing yeast growth rescue, BacTiter-Glo, 24 h; series mostly up to 46.1 µM
Summary of the method: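 Luminescence from BacTiter-Glo reports growth of TDP-43-expressing yeast after 24 hr at 30 deg C with compound. Cells were raffinose-pregrown to mid-log, then seeded in galactose medium at OD600=0.02.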
Potency means the concentration at half of the fitted maximal effect.

Compound | Potency | growth rescue (activation)
COc1ccc(-c2nc3cc(C)ccn3c2NC2CCCCC2)cc1SC1CCCCC1 | inactive | 
CCc1ccccc1NC(=O)/C(=C/c1ccccc1)c1ccccc1 | inactive | 
CCc1ccc2ncc3c(-c4ccc(C)cc4)nn(CC(=O)NCc4ccccc4)c3c2c1 | inactive | 
COc1ccc(C2CC(c3cccs3)=Nc3ccccc3S2)cc1OC (stereo not drawn) | inactive | 
Cc1cc(NC(=O)CC(C)C)cc(-c2nc3ncccc3o2)c1O | inactive | 
CC(Nc1ccc([N+](=O)[O-])cc1[N+](=O)[O-])c1ccccc1 (stereo not drawn) | 12.6 µM (active) | 
COc1ccc([C@H]2CC(=O)C=C(/C=C/c3ccccc3)C2)cc1 | inactive | 
COc1cc(NC(=O)CN2CCN(S(=O)(=O)c3ccc(Br)cc3)CC2)cc(OC)c1 | inactive | 
COc1c(Cl)cc(Cl)cc1C(=O)Nc1cccc2cccnc12 | inactive | 
Cc1ccc2c(c1)N(C(=O)CCC(=O)N1CCc3ccccc3C1)CCO2 | inactive | 
Cc1ccc(C(=O)COC(=O)CCCC(=O)NC2CCCCC2)cc1[N+](=O)[O-] | inactive | 
COc1cccc2c1CCC(NC(C)=O)C2=O (stereo not drawn) | inactive | 
CC(C)(C)c1ccc(C(=O)Nc2ccc3c(c2)CCCN3C(=O)c2cccs2)cc1 |  | 18.3% [at 9.22 µM] (inactive)
COc1ccc(Br)cc1CN(C)CC(=O)Nc1cc([N+](=O)[O-])ccc1OC | inactive | 
Cc1cc(NC(=O)c2ccc(-c3ccc(Cl)cc3)o2)cc(-c2nc3ncccc3o2)c1O | inactive | 
Nc1c(C(=O)O)cnn1-c1ccccc1 | inactive | 
CCOC(=O)c1cc(-c2ccc(OC)c(S(=O)(=O)Nc3ccc(OC)cc3OC)c2)on1 | inactive | 
O=C(CSc1nc2c(c(=O)[nH]1)CN(Cc1ccc(F)cc1)CC2)Nc1ccccc1Cl | inactive | 
Cc1ccc(-c2ccc(CN3C(C(C)C)C(=O)N(Cc4cn(CCC5OCCCO5)nn4)CCS3(=O)=O)cc2)cc1 (stereo not drawn) | 35.5 µM (active) | 
CCC(C)c1ccc2oc(-c3ccc(NC(=O)c4cc5ccccc5o4)cc3)nc2c1 (stereo not drawn) | inactive | 
CC(NC(=S)Nc1ccccc1)C1COc2ccccc2O1 (stereo not drawn) | 12.6 µM (active) | 
CC(O)(c1cccc(F)c1)c1nc(-c2ccc3c(c2)OCO3)cs1 (stereo not drawn) | inactive | 
Cc1cc([N+](=O)[O-])c(NC2CCCCC2)c([N+](=O)[O-])c1 | 35.5 µM (active) | 
CNc1ccc(-c2nc(-c3ccccc3C)no2)cc1[N+](=O)[O-] | inactive | 
CC(=O)N1CCc2cc(S(=O)(=O)NC(Cc3ccccc3)C(=O)NCc3ccc(C)cc3)ccc21 (stereo not drawn) | inactive | 

Compound | Potency | growth rescue (activation)
CN1CCN(c2ccc(CNS(=O)(=O)c3cccc(F)c3)cc2)CC1 | inactive | 
COc1ccc(Nc2cc(Sc3ccc(OC)cc3)ncn2)cc1 | 22.4 µM (active) | 
CC(=O)c1ccc(N2CCN(CC(=O)Nc3ccccc3N3CCOCC3)CC2)cc1 |  | -6.9% [at 9.22 µM] (inactive)
CC(=O)Nc1cc(-c2ccccc2F)cn2c(-c3cccc(C(F)(F)F)c3)cnc12 | 31.6 µM (active) | 
O=C(CSCc1ccc([N+](=O)[O-])cc1)NCCSCc1ccccc1 | 20 µM (active) | 
COc1cccc(CNc2nccn(-c3ccc(OC)c(OC)c3)c2=O)c1 | inactive | 
O=C(Nc1ccc2nc(SCCOc3ccccc3)sc2c1)c1ccco1 | inactive | 
Cn1c(C(=O)Nc2cccc(C(F)(F)F)c2)cc2c(=O)n3ccccc3nc21 | inactive | 
COc1ccc(-c2cc(C(=O)NCc3cc(OC)c(OC)c(OC)c3)[nH]n2)cc1 | inactive | 
CC(=O)N(c1ccc2oc(=O)sc2c1)S(=O)(=O)c1ccc(C)cc1 | inactive | 
COc1ccc(CNC(=O)CSCc2nc(-c3ccccc3F)oc2C)cc1 | inactive | 
O=C(CCSc1ccccc1)N1CCN(c2ccccc2F)CC1 |  | -9.85% [at 9.22 µM] (inactive)
Cc1c(Cl)cccc1-c1ccc(CNCCCSc2nnnn2C)o1 |  | 0% [at 9.22 µM] (inactive)
O=C(Oc1ccccc1)Oc1ccc2c(c1)oc(=O)c1ccccc12 | inactive | 
CCOC(=O)c1cc(C)sc1NC(=O)C1CCC1 | inactive | 
CCOc1ccc(NC(=O)CCC(=O)N2CC(C)Oc3ccc(C)cc32)cc1 (stereo not drawn) | inactive | 
Cc1cccc(C(CC(=O)NCC2(c3ccccc3)CCCC2)c2ccccc2)c1O (stereo not drawn) | inactive | 
Cc1nn(-c2ccc(N3CCCCC3)nn2)c(C)c1CCC(=O)NCc1ccccc1F | inactive | 
CC1=NNC(=O)C1CCC(=O)N/N=C\c1cccc(Cl)c1 (stereo not drawn) | inactive | 
Cc1ccc(Cn2c(C)c(C(=O)NCc3ccccc3C(F)(F)F)sc2=O)cc1 | 15.8 µM (active) | 
Cc1ccccc1CNC(=O)CCc1cn(Cc2ccccc2C)c2ccccc12 | inactive | 
CCOc1cccc2cc(-c3cn4c(n3)sc3cc(C)ccc34)c(=O)oc12 | inactive | 
O=C(Nc1nnc(-c2ccc(Cl)cc2)o1)c1ccccc1Br | 7.08 µM (active) | 
COc1ccc(C(=O)NCC2CCCCC2)cc1S(=O)(=O)N1CCCC1 | inactive | 
O=C(CSc1nnnn1-c1ccc(O)cc1)c1ccc(F)cc1 | inactive | 

Compound | Potency | growth rescue (activation)
O=C1Nc2ccc([N+](=O)[O-])cc2C1=Nc1cccc(CO)c1 | inactive | 
CCn1c(=O)c2cc(C(=O)Nc3cccc(C(C)=O)c3)sc2c2ccccc21 | inactive | 
COC(=O)c1c(NC(=O)C(C)Oc2ccc(Cl)c(C)c2)sc(C)c1C (stereo not drawn) | inactive | 
Cc1cn(C)c(CC(=O)NCc2ccc(Cl)cc2)c1C(=O)O | inactive | 
Cc1cc(Br)ccc1NC(=O)Cn1cnc2sc(C)c(S(=O)(=O)N3CCN(C)CC3)c2c1=O | inactive | 
CC(C)Sc1ncnc2c1cnn2-c1ccccc1 | 12.6 µM (active) | 
CCS(=O)(=O)N1CCc2cc(C(=O)N3CCN(c4ccccc4OC)CC3)ccc21 | inactive | 
COc1ccccc1N1CCN(c2ncnc3sc(C)c(-c4ccccc4)c23)CC1 | 17.8 µM (active) | 
O=C(O)CCC(=O)NCc1ccc(C(=O)O)cc1 | inactive | 
COc1ccc(-n2cnc3cc(C(=O)NC4CCCC4)ccc32)cc1 | 28.2 µM (active) and 17.8 µM (active) | 
Cc1ccc2oc3c(c(=O)c2c1)C(c1ccc(O)cc1)N(Cc1ccc2c(c1)OCO2)C3=O (stereo not drawn) | inactive | 
COc1ccc(Cn2ccnc2SCC(=O)NCc2ccco2)cc1 | inactive | 
C/C(=N/OC(=O)c1c(-c2c(F)cccc2Cl)noc1C)c1cnccn1 | inactive | 
COc1cccc(-c2cc(C(=O)N3CCN(c4ccccc4OC)CC3)no2)c1 | 22.4 µM (active) | 
CSc1nc(=O)c2c(n1C)NC(=O)CC2c1ccccc1OC(C)C (stereo not drawn) |  | 5.81% [at 9.22 µM] (inactive)
O=S(=O)(c1cccc(C(F)(F)F)c1)N1c2ccccc2-n2cccc2C1c1cccnc1 (stereo not drawn) | 25.1 µM (active) | 
N/C(=N\OC(=O)CCn1cccc(C(F)(F)F)c1=O)c1ccc(OC(F)(F)F)cc1 | inactive | 
CCOc1ccc(NC(=O)C2CCN(S(=O)(=O)c3cc(-c4noc(C)n4)ccc3C)CC2)cc1 | inactive | 
Cc1ccc(Nc2ccc3cc(S(=O)(=O)N4CCCCC4)ccc3n2)cc1F | inactive | 
O=C(O)c1cc([N+](=O)[O-])c(Nc2cccc3ccccc23)c([N+](=O)[O-])c1 | 11.2 µM (active) | 
Cc1ccc2ncc(C(=O)Nc3ccc(OC(F)(F)F)cc3)c(=O)n2c1 | inactive | 
COc1ccc2c(C)c(CCC(=O)NCc3ccc(OC)c(OC)c3)c(=O)oc2c1 | inactive | 
COc1cccc(C(NC(C)=O)c2nc(-c3ccccc3OC)cs2)c1 (stereo not drawn) | inactive | 
CC1CCCCN1Cc1c(O)ccc2c(=O)c(-c3cccc(Cl)c3)c(C(F)(F)F)oc12 (stereo not drawn) | inactive | 
CCCc1c(C(=O)O)cnn1-c1ccc(Cl)cc1 | 20 µM (active) | 

Compound | Potency | growth rescue (activation)
CCOc1ccc(/C=C(\C#N)c2nc3ccccc3c(=O)[nH]2)cc1OC | inactive | 
CCOC(=O)c1cnc2c(C)cc(C)cc2c1Nc1ccc(N2CCOCC2)cc1 | inactive | 
CC1COc2ccccc2N1S(=O)(=O)c1ccccc1 (stereo not drawn) | inactive | 
COc1ccc(NC(=O)N2CCCC(c3nc(-c4ccc(F)cc4)no3)C2)cc1 (stereo not drawn) | inactive | 
Cc1ccc2c(c1)N(C(=O)CCC(=O)NCc1ccccc1F)CC(C)O2 (stereo not drawn) | inactive | 
COC(=O)CN1C(=O)CSc2ccc(S(=O)(=O)Nc3cc(C)ccc3C)cc21 | inactive | 
CN(Cc1ccccc1)C(=O)c1cc2c(=O)n(C)c3ccccc3c2s1 | inactive | 
CC(C)(C)c1ccc(C(=O)NCC(c2ccc(Cl)cc2)N2CCOCC2)cc1 (stereo not drawn) | inactive | 
Clc1ccc(C2=CSC3=Nc4cccc5cccc(c45)N23)cc1 | 17.8 µM (active) | 
Cc1cc2nc(-c3ccc(F)cc3)c(Cc3ccsc3)n2c(C)c1Br | inactive | 
COc1cccc(NC(=O)Cn2c(=O)cc(C)c3c(C)nn(-c4cccc(F)c4)c32)c1 | inactive | 
CCc1ccccc1NC(=O)c1cc(-c2ccc3c(c2)OCO3)on1 | inactive | 
O=C(Nc1cc(-c2nc3ccccc3o2)ccc1Cl)c1cc([N+](=O)[O-])ccc1N1CCOCC1 | inactive | 
CCCOc1ccc(C2c3c(-c4ccccc4O)n[nH]c3C(=O)N2Cc2cccnc2)cc1 (stereo not drawn) | inactive | 
O=C1C2C3C=CC(C4CC34)C2C(=O)N1c1nccs1 (stereo not drawn) | inactive | 
Cc1ccc(S(=O)(=O)NCC(=O)N2CCOCCOCCOCCOCC2)cc1 | inactive | 
Cc1nc(C)c(-c2csc(NCCc3ccccc3)n2)s1 | 15.8 µM (active) | 
COc1ccccc1CNC(=O)c1cc(-c2cc(F)ccc2OC)n[nH]1 | 22.4 µM (active) | 
Cc1ccc(C(=O)N2c3ncnn3C3(CCCCC3)[C@@H]3CCCC[C@@H]32)cc1 | 22.4 µM (active) | 
COc1ccccc1-c1cc2nc(C)c(CCC(=O)NC3CCCCC3)c(C)n2n1 | inactive | 
COc1ccc(C2c3c(oc4ccccc4c3=O)C(=O)N2Cc2ccc3c(c2)OCO3)cc1 (stereo not drawn) | inactive | 
O=C1C2C3C=CC(C3)C2C(=O)N1c1ncc([N+](=O)[O-])s1 (stereo not drawn) | 14.1 µM (active) | 
Cc1ccccc1S(=O)(=O)NC(=O)C1(C)CCN1C(=O)C1(c2ccccc2)CCCC1 (stereo not drawn) | 35.5 µM (active) | 
